Results filed as inconclusive are left out. Calls of active or inactive are those of the source. The calls were made as follows, unless noted: active = hit-call score of the fitted dose curve at least 0.9, where 1 is the maximum; inconclusive = response in the unintended direction; inactive = score below 0.9.
Key:
[1] = ATG_TAL_CIS: Attagene CIS-FACTORIAL HepG2 Assay for human TAL Basal Promoter (AID 2282966; active = hit-call score of the fitted dose curve at least 0.9, where 1 is the maximum; inactive = score below 0.9;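 also: background control endpoint measuring basal TAL promoter reporter mRNA not a specific factor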); details: HepG2 Attagene cis-factorial TAL promoter reporter; actives raise or lower the signal
Summary of the method: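 Basal-promoter background-control endpoint from a multiplexed HepG2 reporter panel. Cells were exposed 24 h, then reporter mRNA was read by RT-PCR/CE fluorescence and fitted in both directions relative to DMSO.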

[2] = ATG_TGFb_CIS: Attagene CIS-FACTORIAL HepG2 Assay for human Transforming Growth Factor (TGF) (AID 2282967; active = hit-call score of the fitted dose curve at least 0.9, where 1 is the maximum; inactive = score below 0.9); details: HepG2 Attagene CIS TGFb reporter, mRNA transcription; actives raise or lower the signal
Summary of the method: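 Cells were dosed for 24 hours, after which total RNA was reverse-transcribed and reporter sequences amplified, labeled and sized by capillary electrophoresis. Activity was fitted in both directions against DMSO.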

[3] = ATG_VDRE_CIS: Attagene CIS-FACTORIAL HepG2 Assay for human Vitamin D Receptor Element (VDRE) (AID 2282968; active = hit-call score of the fitted dose curve at least 0.9, where 1 is the maximum; inactive = score below 0.9); details: HepG2 VDRE cis-reporter transcription, actives raise or lower the signal
Summary of the method: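 Measures endogenous factor activity through cis-element-driven reporter transcripts in transiently transfected HepG2. Cells are treated 24 h; reporter mRNA is quantified by RT-PCR and capillary electrophoresis; fitting is bidirectional.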

[4] = target: Nuclear receptor subfamily 1 group I member 3 (Homo sapiens) (UniProt Q14994); assay: ATG_CAR_TRANS: Attagene TRANS-FACTORIAL HepG2 Assay for human Constitutive Androstane Receptor (CAR) (AID 2282969); details: HepG2 Attagene TRANS-FACTORIAL CAR reporter;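 also: activators raise reporter mRNA above DMSO so AC50 marks induction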
Summary of the method: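 Signal is reporter mRNA induction relative to DMSO, measured 24 h after dosing by RT-PCR with fluorescent primer extension and capillary electrophoresis. Human HepG2 liver cells carried transiently transfected chimeric NR-Gal4/GAL4-UAS reporter constructs.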

[5] = target: Estrogen receptor (Homo sapiens) (UniProt P03372); assay: ATG_ERa_TRANS: Attagene TRANS-FACTORIAL HepG2 Assay for human Estrogen Receptor alpha (ERa) (AID 2282970); details: HepG2 Attagene TRANS ERa GAL4 reporter, mRNA
Summary of the method: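 Gal4-fusion ERa transactivation, measured as reporter transcript level in transiently transfected HepG2 cells. Exposure 24 h; RT-PCR plus capillary electrophoresis with fluorescence detection.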

[6] = target: X-box-binding protein 1 (Homo sapiens) (UniProt P17861); assay: ATG_Xbp1_CIS: Attagene CIS-FACTORIAL HepG2 Assay for human X-box Binding Protein 1 (XBP1) (AID 2282972; active = hit-call score of the fitted dose curve at least 0.9, where 1 is the maximum; inactive = score below 0.9); details: HepG2 XBP1 cis-element reporter, Attagene multiplex; actives raise or lower the signal
Summary of the method: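 Multiplexed cis-reporter readout in transfected HepG2 liver cells. Exposure lasted 24 hours. Activity in either direction was fitted against DMSO as negative control and baseline.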

[7] = target: Bile acid receptor (Homo sapiens) (UniProt Q96RI1); assay: ATG_FXR_TRANS: Attagene TRANS-FACTORIAL HepG2 Assay for Farnesoid X Receptor (FXR) (AID 2282979); details: HepG2 Attagene TRANS FXR-GAL4 reporter transcription;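 also: hits raise reporter mRNA above DMSO so AC50 marks FXR activation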
Summary of the method: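 HepG2 cells were transiently transfected with GAL4-UAS reporters driven by chimeric NR-Gal4 proteins and dosed for 24 h. Reporter mRNA was quantified by RT-PCR, fluorescent labelling, HpaI digestion and capillary electrophoresis, with gain of signal scored versus DMSO.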

[8] = target: Nuclear respiratory factor 1 (Homo sapiens) (UniProt Q16656); assay: ATG_NRF1_CIS: Attagene CIS-FACTORIAL HepG2 Assay for human Nuclear Respiratory Factor 1 (NRF1) Orphan Gene (AID 2282987; active = hit-call score of the fitted dose curve at least 0.9, where 1 is the maximum; inactive = score below 0.9); details: HepG2 NRF1 cis-element reporter, Attagene multiplex; actives raise or lower the signal
Summary of the method: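 Cells (HepG2, transient MRTU transfection) are exposed to compound for 24 h, then RNA isolated and reporter mRNA amplified and fluorescently labelled. Fragments are separated by capillary electrophoresis; signal change is fitted bidirectionally relative to DMSO.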

[9] = target: Glucocorticoid receptor (Homo sapiens) (UniProt P04150); assay: ATG_GR_TRANS: Attagene TRANS-FACTORIAL HepG2 Assay for human Glucocorticoid Receptor (GR) (AID 2282978); details: HepG2 Attagene TRANS GR reporter, mRNA transcription;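 also: activators score as hits since higher reporter transcript over DMSO is fitted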
Summary of the method: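 Reporter transcript levels, detected by fluorescence after RT-PCR and capillary electrophoresis, served as the endpoint. HepG2 cells bearing transfected GAL4-UAS reporters responsive to NR-GAL4 chimeras were incubated with compound 24 h; DMSO defined baseline.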

[10] = target: Oxysterols receptor LXR-beta (Homo sapiens) (UniProt P55055); assay: ATG_LXRb_TRANS: Attagene TRANS-FACTORIAL HepG2 Assay for human Liver X Receptor beta (LXRb) (AID 2282981); details: HepG2 Attagene TRANS GAL4-LXRb reporter, mRNA
Summary of the method: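 After 24 h of chemical treatment, transfected HepG2 cells yield total RNA; reporter cDNA is PCR-amplified, FAM-labelled, HpaI-cut and run on capillary electrophoresis. Signal reflects chimeric LXRb-Gal4 activity on GAL4-UAS reporters.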

[11] = ATG_M_06_TRANS: Attagene TRANS-FACTORIAL HepG2 Assay for M06 Transcription Factor (Internal Marker) (AID 2282983); details: HepG2 Attagene TRANS M06 internal marker reporter
Summary of the method: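 mRNA levels of a reporter transcript, quantified as FAM fluorescence on capillary electrophoresis, served as readout. HepG2 cells expressing exogenous GAL4-chimera reporter constructs were exposed for 24 h. Gain of signal over DMSO was evaluated.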

[12] = ATG_M_32_TRANS: Attagene TRANS-FACTORIAL HepG2 Assay for M32 Transcription Factor (Internal Marker) (AID 2282984); details: HepG2 Attagene TRANS M32 internal marker reporter
Summary of the method: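 Cell-based TRANS-format assay in HepG2: exogenous chimeric GAL4 reporter units transiently expressed, compounds applied 24 h. Reporter mRNA detected by RT-PCR plus capillary electrophoresis; this readout is an internal background marker.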

[13] = target: Nuclear receptor subfamily 4 group A member 2 (Homo sapiens) (UniProt P43354); assay: ATG_NURR1_TRANS: Attagene TRANS-FACTORIAL HepG2 Assay for human Nuclear Receptor Related Protein 1 (NURR1) (AID 2282985); details: HepG2 Attagene TRANS reporter, mRNA readout
Summary of the method: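 Measures transcriptional activation by an exogenous NR-Gal4 chimera in transfected HepG2 liver cells. After 24 h, reporter RNA is reverse-transcribed, amplified and resolved by capillary electrophoresis; DMSO defines baseline.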

[14] = target: Transcriptional activator Myb (Homo sapiens) (UniProt P10242); assay: ATG_Myb_CIS: Attagene CIS-FACTORIAL HepG2 Assay for human Myeloblastosis (Myb) Proto-Oncogene Transcription Factor (AID 2282986; active = hit-call score of the fitted dose curve at least 0.9, where 1 is the maximum; inactive = score below 0.9); details: HepG2 Attagene CIS-FACTORIAL Myb reporter transcription; actives raise or lower the signal
Summary of the method: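 Transiently transfected HepG2 cells, treated 24 h. Reporter mRNA quantified by RT-PCR/capillary electrophoresis; bidirectional fit relative to DMSO.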

[15] = target: Steroid hormone receptor ERR1 (Homo sapiens) (UniProt P11474); assay: ATG_ERRa_TRANS: Attagene TRANS-FACTORIAL HepG2 Assay for human Estrogen-Related Receptor alpha (ERRa) (AID 2282971); details: HepG2 Attagene TRANS reporter, ERRa transactivation
Summary of the method: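 HepG2 cells transiently transfected with GAL4-UAS reporter units and chimeric NR-Gal4 constructs; after 24 hour compound incubation, reporter mRNA quantified by RT-PCR, fluorescent labelling and capillary electrophoresis, gain of signal versus DMSO.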

[16] = ATG_GAL4_TRANS: Attagene TRANS-FACTORIAL HepG2 Assay for GAL4 (Internal Marker) (AID 2282976); details: HepG2 Attagene TRANS GAL4 internal marker reporter
Summary of the method: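 Background-control readout: GAL4-UAS reporter transcript in transiently transfected HepG2 cells after 24 h compound exposure. Measured by RT-PCR, 6-FAM primer extension, HpaI digest and capillary electrophoresis; gain-of-signal fit versus DMSO.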

[17] = target: Hepatocyte nuclear factor 4-alpha (Homo sapiens) (UniProt P41235); assay: ATG_HNF4a_TRANS: Attagene TRANS-FACTORIAL HepG2 Assay for human Hepatocyte Nuclear Factor 4 alpha (HNF4a) (AID 2282982); details: HepG2 HNF4a transactivation reporter, mRNA readout
Summary of the method: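 Multiplexed reporter assay: transfected HepG2, 24 h exposure, total RNA → oligo(dT) RT → PCR → 6-FAM extension → HpaI digest → CE fluorescence. DMSO = negative control.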

[18] = ATG_M_19_TRANS: Attagene TRANS-FACTORIAL HepG2 Assay for M19 Transcription Factor (Internal Marker) (AID 2282974); details: HepG2 Attagene TRANS-FACTORIAL M19 internal marker reporter
Summary of the method: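 Reporter mRNA induction was measured in transfected HepG2 cells 24 h after dosing. Endpoint fitted upward relative to DMSO and serves as a background control within the multiplexed TRANS panel.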

[19] = target: Oxysterols receptor LXR-alpha (Homo sapiens) (UniProt Q13133); assay: ATG_LXRa_TRANS: Attagene TRANS-FACTORIAL HepG2 Assay for human Liver X Receptor alpha (LXRa) (AID 2282980); details: HepG2 Attagene TRANS reporter, LXRa transactivation
Summary of the method: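 HepG2 cells transiently transfected with GAL4-UAS reporter units for chimeric NR-Gal4 proteins, exposed to chemicals for 24 h. Reporter mRNA quantified by RT-PCR and capillary electrophoresis; gain of signal fitted relative to DMSO.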

[20] = target: Estrogen-related receptor gamma (Homo sapiens) (UniProt P62508); assay: ATG_ERRg_TRANS: Attagene TRANS-FACTORIAL HepG2 Assay for human Estrogen-Related Receptor gamma (ERRg) (AID 2282977); details: HepG2 Attagene TRANS reporter, ERRg transactivation;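 also: hits increase reporter signal over DMSO so potencies reflect activators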
Summary of the method: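 Readout: fluorescent reporter-mRNA fragments resolved by capillary electrophoresis after RT-PCR and HpaI cut. Cells: transiently transfected HepG2 carrying GAL4-UAS reporters driven by exogenous NR-Gal4 chimeras, dosed 24 h. Activity fitted upward relative to DMSO baseline.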

Measured: AC50

Sequence of Oxysterols receptor LXR-beta (Homo sapiens) (P55055 whole entry, looked up, the tested form may be a part): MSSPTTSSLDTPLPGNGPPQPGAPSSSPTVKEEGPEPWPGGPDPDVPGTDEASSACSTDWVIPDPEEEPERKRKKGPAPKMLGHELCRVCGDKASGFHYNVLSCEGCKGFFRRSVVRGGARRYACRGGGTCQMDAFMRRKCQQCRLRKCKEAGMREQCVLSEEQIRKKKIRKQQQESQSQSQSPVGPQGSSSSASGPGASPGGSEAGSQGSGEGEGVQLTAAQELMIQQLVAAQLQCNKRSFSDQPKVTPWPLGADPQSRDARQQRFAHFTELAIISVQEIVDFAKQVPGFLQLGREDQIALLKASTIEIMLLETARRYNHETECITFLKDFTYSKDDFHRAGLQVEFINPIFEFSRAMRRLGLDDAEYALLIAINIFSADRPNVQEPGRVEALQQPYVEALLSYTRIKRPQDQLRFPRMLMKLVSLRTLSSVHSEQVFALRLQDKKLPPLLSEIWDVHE
Sequence of Nuclear receptor subfamily 4 group A member 2 (Homo sapiens) (P43354 whole entry, looked up, the tested form may be a part): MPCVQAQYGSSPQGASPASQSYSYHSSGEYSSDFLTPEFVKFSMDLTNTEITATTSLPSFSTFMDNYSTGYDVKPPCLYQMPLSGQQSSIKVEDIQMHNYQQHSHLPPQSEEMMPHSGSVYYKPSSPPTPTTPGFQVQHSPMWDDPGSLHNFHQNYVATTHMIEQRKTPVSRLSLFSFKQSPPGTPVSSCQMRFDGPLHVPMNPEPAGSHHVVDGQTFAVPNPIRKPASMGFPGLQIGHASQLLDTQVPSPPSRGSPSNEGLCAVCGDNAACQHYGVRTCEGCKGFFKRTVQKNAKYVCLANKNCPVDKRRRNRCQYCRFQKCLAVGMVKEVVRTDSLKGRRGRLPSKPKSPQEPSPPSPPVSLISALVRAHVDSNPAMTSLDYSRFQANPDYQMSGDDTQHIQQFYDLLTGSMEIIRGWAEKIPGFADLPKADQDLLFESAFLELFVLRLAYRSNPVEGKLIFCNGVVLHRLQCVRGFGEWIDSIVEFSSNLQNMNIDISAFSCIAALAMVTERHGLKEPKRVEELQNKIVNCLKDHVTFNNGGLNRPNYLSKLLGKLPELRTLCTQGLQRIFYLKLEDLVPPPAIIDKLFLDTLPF
Sequence of Oxysterols receptor LXR-alpha (Homo sapiens) (Q13133 whole entry, looked up, the tested form may be a part): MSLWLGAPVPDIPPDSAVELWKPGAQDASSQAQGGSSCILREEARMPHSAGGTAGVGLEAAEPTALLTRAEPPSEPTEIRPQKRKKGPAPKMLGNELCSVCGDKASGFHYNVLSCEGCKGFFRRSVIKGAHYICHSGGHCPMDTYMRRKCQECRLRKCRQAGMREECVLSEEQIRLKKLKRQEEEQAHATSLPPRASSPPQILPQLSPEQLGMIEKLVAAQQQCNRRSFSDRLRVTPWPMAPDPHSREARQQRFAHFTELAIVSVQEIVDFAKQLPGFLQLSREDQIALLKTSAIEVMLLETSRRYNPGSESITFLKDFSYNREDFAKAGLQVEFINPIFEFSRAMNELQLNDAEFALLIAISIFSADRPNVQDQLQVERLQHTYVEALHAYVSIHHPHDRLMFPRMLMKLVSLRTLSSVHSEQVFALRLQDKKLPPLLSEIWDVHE
Sequence of Transcriptional activator Myb (Homo sapiens) (P10242 whole entry, looked up): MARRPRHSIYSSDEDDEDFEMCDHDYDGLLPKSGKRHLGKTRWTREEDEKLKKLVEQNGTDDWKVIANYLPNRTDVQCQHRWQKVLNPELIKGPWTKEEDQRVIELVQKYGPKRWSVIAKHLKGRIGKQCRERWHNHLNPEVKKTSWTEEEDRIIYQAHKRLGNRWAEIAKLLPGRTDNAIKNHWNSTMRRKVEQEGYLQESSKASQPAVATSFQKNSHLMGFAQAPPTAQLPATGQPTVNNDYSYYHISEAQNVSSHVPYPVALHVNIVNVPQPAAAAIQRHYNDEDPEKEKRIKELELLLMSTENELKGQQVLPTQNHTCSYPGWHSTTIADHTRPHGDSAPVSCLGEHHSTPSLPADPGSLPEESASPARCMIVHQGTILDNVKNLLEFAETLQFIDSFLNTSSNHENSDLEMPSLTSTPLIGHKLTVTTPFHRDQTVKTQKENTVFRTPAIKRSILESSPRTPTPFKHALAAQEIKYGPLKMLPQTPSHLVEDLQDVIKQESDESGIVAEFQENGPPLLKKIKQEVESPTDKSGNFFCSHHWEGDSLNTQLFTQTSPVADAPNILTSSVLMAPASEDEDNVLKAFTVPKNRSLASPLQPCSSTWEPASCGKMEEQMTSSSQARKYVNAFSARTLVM
Sequence of Bile acid receptor (Homo sapiens) (Q96RI1 whole entry, looked up, the tested form may be a part): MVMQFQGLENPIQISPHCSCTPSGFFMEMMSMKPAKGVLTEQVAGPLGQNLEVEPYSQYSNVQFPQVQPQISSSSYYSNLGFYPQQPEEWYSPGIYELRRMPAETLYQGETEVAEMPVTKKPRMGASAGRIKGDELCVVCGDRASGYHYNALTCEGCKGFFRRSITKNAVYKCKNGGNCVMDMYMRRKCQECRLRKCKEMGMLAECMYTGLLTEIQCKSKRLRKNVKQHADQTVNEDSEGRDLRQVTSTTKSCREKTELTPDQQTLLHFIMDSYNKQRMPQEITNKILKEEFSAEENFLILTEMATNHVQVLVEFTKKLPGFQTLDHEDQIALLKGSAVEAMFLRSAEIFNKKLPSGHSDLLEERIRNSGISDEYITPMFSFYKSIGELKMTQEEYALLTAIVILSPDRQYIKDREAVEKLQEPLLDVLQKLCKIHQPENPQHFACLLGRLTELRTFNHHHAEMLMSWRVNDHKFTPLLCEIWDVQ
Sequence of Nuclear receptor subfamily 1 group I member 3 (Homo sapiens) (Q14994 whole entry, looked up, the tested form may be a part): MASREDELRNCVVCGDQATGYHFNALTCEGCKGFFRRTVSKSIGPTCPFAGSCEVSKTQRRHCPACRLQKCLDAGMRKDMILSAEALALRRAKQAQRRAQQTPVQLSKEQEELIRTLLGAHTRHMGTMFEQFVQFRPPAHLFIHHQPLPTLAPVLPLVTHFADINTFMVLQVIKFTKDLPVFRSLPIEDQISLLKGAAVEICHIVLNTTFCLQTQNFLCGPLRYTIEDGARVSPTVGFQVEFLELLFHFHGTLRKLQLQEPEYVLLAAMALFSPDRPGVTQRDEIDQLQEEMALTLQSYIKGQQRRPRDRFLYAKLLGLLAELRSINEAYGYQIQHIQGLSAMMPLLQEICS
Sequence of Steroid hormone receptor ERR1 (Homo sapiens) (P11474 whole entry, looked up, the tested form may be a part): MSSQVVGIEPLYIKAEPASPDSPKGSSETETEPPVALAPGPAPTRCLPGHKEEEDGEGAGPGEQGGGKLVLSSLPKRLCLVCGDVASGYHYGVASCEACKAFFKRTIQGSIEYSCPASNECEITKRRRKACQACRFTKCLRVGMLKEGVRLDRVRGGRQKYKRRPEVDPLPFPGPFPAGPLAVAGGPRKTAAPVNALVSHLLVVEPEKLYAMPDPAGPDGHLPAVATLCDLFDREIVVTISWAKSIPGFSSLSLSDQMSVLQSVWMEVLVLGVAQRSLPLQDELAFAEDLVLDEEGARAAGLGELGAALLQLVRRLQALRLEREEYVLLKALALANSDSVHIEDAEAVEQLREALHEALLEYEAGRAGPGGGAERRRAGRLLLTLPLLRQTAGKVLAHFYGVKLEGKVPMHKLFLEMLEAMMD
Sequence of Hepatocyte nuclear factor 4-alpha (Homo sapiens) (P41235 whole entry, looked up): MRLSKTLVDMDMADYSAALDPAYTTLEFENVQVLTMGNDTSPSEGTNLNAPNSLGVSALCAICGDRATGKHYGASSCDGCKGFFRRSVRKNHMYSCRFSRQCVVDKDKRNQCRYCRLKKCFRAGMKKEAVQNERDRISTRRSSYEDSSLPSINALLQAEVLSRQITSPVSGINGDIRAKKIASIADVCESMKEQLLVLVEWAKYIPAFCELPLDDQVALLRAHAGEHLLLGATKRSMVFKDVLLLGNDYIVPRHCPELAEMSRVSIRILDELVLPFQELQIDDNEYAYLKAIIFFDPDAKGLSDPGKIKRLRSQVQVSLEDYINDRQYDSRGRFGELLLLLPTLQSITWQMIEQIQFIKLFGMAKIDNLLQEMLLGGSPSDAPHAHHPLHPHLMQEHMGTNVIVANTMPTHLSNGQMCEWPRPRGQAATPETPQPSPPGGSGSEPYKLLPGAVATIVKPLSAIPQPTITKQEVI
Sequence of Glucocorticoid receptor (Homo sapiens) (P04150 whole entry, looked up, the tested form may be a part): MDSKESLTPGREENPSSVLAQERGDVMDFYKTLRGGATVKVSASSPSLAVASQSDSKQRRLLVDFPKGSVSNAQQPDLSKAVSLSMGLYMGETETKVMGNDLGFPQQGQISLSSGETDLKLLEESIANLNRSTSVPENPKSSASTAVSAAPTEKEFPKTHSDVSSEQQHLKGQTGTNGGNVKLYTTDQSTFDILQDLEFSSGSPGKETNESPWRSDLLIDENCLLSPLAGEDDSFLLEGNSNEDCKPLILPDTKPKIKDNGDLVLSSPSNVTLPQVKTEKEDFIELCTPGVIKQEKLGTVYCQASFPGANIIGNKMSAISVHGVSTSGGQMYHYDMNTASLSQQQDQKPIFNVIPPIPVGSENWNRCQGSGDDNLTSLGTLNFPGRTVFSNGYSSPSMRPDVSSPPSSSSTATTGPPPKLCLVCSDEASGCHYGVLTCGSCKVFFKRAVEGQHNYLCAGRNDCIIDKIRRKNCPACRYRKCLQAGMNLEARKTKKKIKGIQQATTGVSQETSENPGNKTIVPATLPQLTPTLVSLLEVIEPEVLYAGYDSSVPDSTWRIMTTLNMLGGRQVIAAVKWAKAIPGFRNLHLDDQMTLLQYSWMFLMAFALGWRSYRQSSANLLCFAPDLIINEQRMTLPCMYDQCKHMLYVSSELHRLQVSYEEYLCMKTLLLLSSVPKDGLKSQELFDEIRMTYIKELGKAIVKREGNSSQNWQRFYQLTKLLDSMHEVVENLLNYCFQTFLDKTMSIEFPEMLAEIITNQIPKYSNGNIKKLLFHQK
Sequence of X-box-binding protein 1 (Homo sapiens) (P17861 whole entry, looked up): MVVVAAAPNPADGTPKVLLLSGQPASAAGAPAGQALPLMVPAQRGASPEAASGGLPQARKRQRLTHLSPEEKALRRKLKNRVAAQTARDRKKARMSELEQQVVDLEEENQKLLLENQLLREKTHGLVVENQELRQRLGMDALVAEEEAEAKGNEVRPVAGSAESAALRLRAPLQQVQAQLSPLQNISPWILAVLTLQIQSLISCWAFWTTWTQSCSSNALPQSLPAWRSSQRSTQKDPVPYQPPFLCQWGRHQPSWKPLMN

CCCCCCCCCCOS(=O)(=O)O
inactive: [1] | [2] | [3] | [4] | [5] | [6] | [7] | [8]

C=CCOc1c(Br)cc(Br)cc1Br
active: [3] 23.7 µM | [5] 15.7 µM | [13] 43.4 µM
not listed: [15] | [16] | [17] | [18] | [19] | [20]
inactive: all other assays above

CCCCCCCCCCc1ccccc1
not listed: [4] | [17] | [18] | [19] | [20]
inactive: all other assays above

O=C(c1ccccc1)C1CCC1
not listed: [7] | [9] | [10] | [13] | [15] | [18] | [19] | [20]
inactive: all other assays above

CO[Si](OC)(OC)c1ccccc1
not listed: [4] | [7] | [9] | [10] | [13] | [16] | [17] | [20]
inactive: all other assays above

CCCCCCCCc1ccc(Nc2ccc(CCCCCCCC)cc2)cc1
active: [3] 19.8 µM
not listed: [4] | [9] | [10] | [11] | [16] | [17] | [20]
inactive: all other assays above

COc1ccc(C(Cl)=C(c2ccc(OC)cc2)c2ccc(OC)cc2)cc1
active: [3] 4.46 µM
not listed: [5] | [7] | [9] | [16] | [17] | [18] | [20]
inactive: all other assays above

O=[N+]([O-])C1(Br)COCOC1
active: [6] 53.1 µM
not listed: [4] | [17] | [18] | [19] | [20]
inactive: all other assays above

CCN(CC#N)c1cccc(C)c1
not listed: [7] | [9] | [15] | [16] | [18] | [19] | [20]
inactive: all other assays above

O=C(c1ccccc1)c1ccc(O)c(O)c1O
active: [5] 27.3 µM
not listed: [4] | [7] | [18]
inactive: all other assays above

Source: PubChem BioAssay (EPA / NIEHS)
